{"source": "PubChem BioAssay AID620", "about": "(Sanford-Burnham Center for Chemical Genomics, 2007)", "note": "Among all 87,000 compounds or so, about 360 (0.41%) were called active. The entries come from a sample that favours actives as a whole. Unmarked numbers belong to inactive results. No stated cut-off is given here; in the data, active means cytotoxicity above about 50%; inactive means the rest.", "data": [{"assay": "HT1080 cell viability loss – fluorescence readout (AID 620);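 further: cells exposed to compound overnight then 4 h with Alamar Blue; 0% = vehicle DMSO and 100% = killing control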", "settings": "at 10 µM, stronger effect = higher value", "values": [{"smiles": "CCOC(=O)c1[nH]c(C)c(C(=O)Nc2ccc(C)c(F)c2)c1C", "cytotoxicity": "-2.9%"}, {"smiles": "O=C(Cc1ccc(Br)cc1)OCC(=O)c1ccc2c(c1)OCCO2", "cytotoxicity": "-6.8%"}, {"smiles": "COC(=O)c1ccccc1S(=O)(=O)Nc1ccc(OC)nc1", "cytotoxicity": "13%"}, {"smiles": "COC(=O)C1=C(COc2ccccc2)NC(=O)NC1c1ccc2ccccc2c1", "note": "(centres undefined)", "cytotoxicity": "-5.7%"}, {"smiles": "CCOC(=O)Nc1cccc(Nc2ccccc2)c1", "cytotoxicity": "-3.2%"}, {"smiles": "CN1CC2=Cc3ccccc3OC23Oc2ccccc2C=C3C1", "cytotoxicity": "51.7% (active)"}, {"smiles": "CCOC(=O)N1CCN(C(=O)c2ccc(CS(=O)(=O)c3ccc(OC)cc3)o2)CC1", "cytotoxicity": "0.8%"}, {"smiles": "CC1=CC(C)(C)N(C(=O)C(C)N2C(=O)c3ccccc3C2=O)c2ccc(C)cc21", "note": "(centres undefined)", "cytotoxicity": "5.3%"}, {"smiles": "CC(=O)N(Cc1ccc(F)cc1)C1=C(NCc2ccccc2)C(=O)c2ccccc2C1=O", "cytotoxicity": "92.6% (active)"}, {"smiles": "Cc1cc(C(=O)NCCCN2CCN(C3CCCCC3)CC2)n(-c2ccccc2)n1", "cytotoxicity": "13.2%"}, {"smiles": "CCCC(=O)c1c(NC(C)C)cc(C)oc1=O", "cytotoxicity": "-2.5%"}, {"smiles": "Nc1ccc2c(c1)C(=O)C(=O)c1ccccc1-2", "cytotoxicity": "92.7% (active)"}, {"smiles": "Cc1occc1C(=O)Nc1ccc2c(c1)OCCO2", "cytotoxicity": "11.2%"}, {"smiles": "Cc1noc(C)c1C(=O)N1CCN(CCc2ccccc2)CC1", "cytotoxicity": "-0.7%"}, {"smiles": "Cc1onc(-c2ccccc2)c1C(=O)Nc1ccccc1N1CCOCC1", "cytotoxicity": "3.3%"}, {"smiles": "COc1cccc(C(c2sc3nc(C)nn3c2O)N2CCc3ccccc3C2)c1", "note": "(centres undefined)", "cytotoxicity": "-7.4%"}, {"smiles": "CCOc1ccc(-c2cc(C(=O)N3CCN(C)CC3)c3ccccc3n2)cc1", "cytotoxicity": "3.8%"}, {"smiles": "N#CC(c1ccc(Cl)cc1)c1ccc2c(C(F)(F)F)cc(C(F)(F)F)nc2n1", "note": "(centres undefined)", "cytotoxicity": "51.3% (active)"}, {"smiles": "Cc1nc2ccc(NC(=O)c3ccc(Cl)c(NC(=O)c4cccs4)c3)cc2s1", "cytotoxicity": "3.4%"}, {"smiles": "COc1ccc(C)cc1NC(=O)NC1CCN(Cc2ccccc2)CC1", "cytotoxicity": "3%"}, {"smiles": "Cc1c(NC(=O)c2ccc(=O)oc2)c(=O)n(-c2ccccc2)n1C", "cytotoxicity": "32.6%"}, {"smiles": "Cn1c(=O)c2c(nc(Br)n2CC(=O)c2cccs2)n(C)c1=O", "cytotoxicity": "-2.7%"}, {"smiles": "O=C(Nc1ccc(N2CCOCC2)c(Cl)c1)c1ccc(Br)o1", "cytotoxicity": "51.4% (active)"}, {"smiles": "Cc1ccc(NC2=NC3(CCCCC3)N=C(N)N2)c(C)c1", "cytotoxicity": "33%"}, {"smiles": "COC(=O)C1=C(C)NC2=C(C(=O)CC(c3cccs3)C2)C1c1ccsc1", "note": "(centres undefined)", "cytotoxicity": "16.3%"}, {"smiles": "COc1cccc(NC(=O)Nc2ccc3c(c2)N(C)C(=O)CS3)c1", "cytotoxicity": "6%"}, {"smiles": "COc1nc(NCc2ccco2)nc(N2CCC(C)CC2)n1", "cytotoxicity": "-3.4%"}, {"smiles": "COC(=O)c1[nH]c2c(c1C)C(=O)CC(c1cccs1)C2", "note": "(centres undefined)", "cytotoxicity": "58.6% (active)"}, {"smiles": "Cc1cc2nc(NC3=NCN(CCCN4CCOCC4)CN3)nc(C)c2cc1C", "cytotoxicity": "4.7%"}, {"smiles": "CCOc1ccc(-c2nnc3sc(-c4ccccc4OC)nn23)cc1", "cytotoxicity": "22%"}, {"smiles": "c1ccc(-c2cn3c(n2)CCc2ccc4cccnc4c2-3)cc1", "cytotoxicity": "37%"}, {"smiles": "CC1=CC(C)(C)N(S(=O)(=O)c2ccc(C)cc2)c2ccccc21", "cytotoxicity": "64.3% (active)"}, {"smiles": "Cc1nc(NC(C)C)c2oc3ccccc3c2n1", "cytotoxicity": "-2.5%"}, {"smiles": "Cc1cccc(NC(=S)N2N=CCC2c2ccccc2)c1", "note": "(centres undefined)", "cytotoxicity": "-1.4%"}, {"smiles": "CCCCCC(=O)OC(CN1CCCCC1)CN1CCCC1=O", "note": "(centres undefined)", "cytotoxicity": "6.6%"}, {"smiles": "COC(=O)[C@@H]1C[C@@H]2CC[C@@H](O)C[C@@H]2N1Cc1ccc(Cl)cc1", "cytotoxicity": "4.3%"}, {"smiles": "Cn1c(=O)[nH]c2sc3c(c2c1=O)CC(C)(C)OC3", "cytotoxicity": "27.1%"}, {"smiles": "CCCCCCCC(=O)OCC(O)CO", "note": "(centres undefined)", "cytotoxicity": "-0.9%"}, {"smiles": "Cn1c(=NC(=O)CN2C(=O)C3CC=CCC3C2=O)sc2ccccc21", "note": "(centres undefined)", "cytotoxicity": "-0.3%"}, {"smiles": "O=C(O)CNc1nc(-c2ccccc2)nc2ccccc12", "cytotoxicity": "-10.9%"}, {"smiles": "C=CC1C(N2CCOCC2)C(C)(C)S1(=O)=O", "note": "(centres undefined)", "cytotoxicity": "0.5%"}, {"smiles": "COc1ccc(-c2cc(N)n(S(=O)(=O)c3c(F)c(F)c(F)c(F)c3F)n2)cc1OC", "cytotoxicity": "59.5% (active)"}, {"smiles": "COc1cc(CC(=O)Oc2ccc3c(c2)OCO3)cc(OC)c1OC", "cytotoxicity": "2.2%"}, {"smiles": "CN1CCN(CCCN2c3ccccc3Sc3ccc(Cl)cc32)CC1", "cytotoxicity": "6%"}, {"smiles": "COc1cc(C(=O)Nc2nc3ccccc3s2)ccc1OCc1c(C)noc1C", "cytotoxicity": "-13%"}, {"smiles": "N#CC1=C(N)Oc2cc(O)ccc2C1c1ccccc1", "note": "(centres undefined)", "cytotoxicity": "-0.8%"}, {"smiles": "Cc1cc(NC(=O)CSc2nnc(-c3cccnc3)n2C)no1", "cytotoxicity": "-4.9%"}, {"smiles": "CCOC(=O)CSc1nc(-c2ccccc2)cc(C(F)(F)F)n1", "cytotoxicity": "-7.2%"}, {"smiles": "CCC(=O)N1c2ccccc2NC2=C(C(=O)CCC2)C1c1cccnc1", "note": "(centres undefined)", "cytotoxicity": "-7%"}, {"smiles": "O=C(NCC(c1ccc(F)cc1)N1CCOCC1)c1ccc(Br)o1", "note": "(centres undefined)", "cytotoxicity": "-5.4%"}, {"smiles": "CCC(=O)Nc1ccc(OC)cc1OC", "cytotoxicity": "-3.2%"}, {"smiles": "CCc1ccccc1NS(=O)(=O)c1ccc2[nH]cc(C(=O)NCC3CCCO3)c(=O)c2c1", "note": "(centres undefined)", "cytotoxicity": "3.1%"}, {"smiles": "CCOC(=O)c1nc(N)c(=O)n(-c2ccc(C)cc2)n1", "cytotoxicity": "5.9%"}, {"smiles": "Nc1ccc(Br)c2c1C(=O)c1ccccc1C2=O", "cytotoxicity": "-18.1%"}, {"smiles": "COc1cc(C(=O)Nc2nc3ccccc3[nH]2)cc(OC)c1OC", "cytotoxicity": "-3.2%"}, {"smiles": "COc1cc(CNc2ccc(C)c(C)c2)cc(OC)c1OC", "cytotoxicity": "54.5% (active)"}, {"smiles": "CC1=NN(S(=O)(=O)c2ccc(F)cc2)C(=O)c2ccccc2O1", "cytotoxicity": "0.4%"}, {"smiles": "CCSc1nnc(NC(=O)c2cccs2)s1", "cytotoxicity": "-4.1%"}, {"smiles": "O=C1CC(c2ccncc2)c2cc3c(cc2N1)OCCO3", "note": "(centres undefined)", "cytotoxicity": "5.6%"}, {"smiles": "COc1ccc(S(=O)(=O)Cc2ccc(C(=O)NCc3ccc(F)cc3)o2)cc1", "cytotoxicity": "-10.5%"}, {"smiles": "Cc1c(NC(=O)CSc2ccccn2)c(=O)n(-c2ccccc2)n1C", "cytotoxicity": "1.3%"}, {"smiles": "COc1ccc(C2CC(c3c(O)cc(C)oc3=O)=NCCS2)c(OC)c1", "note": "(centres undefined)", "cytotoxicity": "51.9% (active)"}, {"smiles": "Nc1nc(SCC(=O)Nc2ccccc2-c2ccccc2)n[nH]1", "cytotoxicity": "0.1%"}, {"smiles": "COCCOC(=O)c1[nH]c2c(c1C)C(=O)CC(c1ccco1)C2", "note": "(centres undefined)", "cytotoxicity": "67.1% (active)"}]}]}
